The source of these data is PubChem BioAssay (EPA / NIEHS).

Several values for one entry are separate records, joined by “and”; a condition that tells them apart may be missing. Equal values may be shown once. Activity calls are given as the source filed them. How the source made its calls: active means hit-call score of the fitted dose curve at least 0.9, where 1 is the maximum; inactive means score below 0.9.

Read-out in this test: Matrix Metallopeptidase 1 (MMP1), MMP1 (gene 4312)
As to the kind of experiment: BSK_hDFCGF_MMP1: BioMAP Diversity Plus: hDFCGF Assay for Matrix Metallopeptidase 1 (MMP1) Biomarker Activity (AID 2283064). As to conditions: primary human foreskin fibroblasts; actives raise or lower the signal. On the procedure: BSK_hDFCGF is a cell-based, multiplexed-readout assay that uses foreskin fibroblast, a human skin primary cell, with measurements taken at 24 hours after chemical dosing in a 96-well plate.BSK_hDFCGF_MMP1 is an assay component measured in the BSK_hDFCGF assay. It measures MMP-1 antibody related to regulation of gene expression using ELISA technology.Data from the assay component BSK_hDFCGF_MMP1 was analyzed into 1 assay endpoint. This assay endpoint, BSK_hDFCGF_MMP1, was analyzed with bidirectional fitting relative to DMSO as the negative control and baseline of activity. Using a type of binding reporter, gain or loss-of-signal activity can be used to understand changes in the signaling as they relate to the gene MMP1. Furthermore, this assay endpoint can be referred to as a primary readout, because this assay has produced multiple assay endpoints where this one serves a signaling function. To generalize the intended target to other relatable targets, this assay endpoint is annotated to the protease intended target family, where the subfamily is matrix metalloproteinase.
The levels of cell surface (or secreted, indicated by the prefix "s") biomarker endpoints were measured by ELISA. Overt cytotoxicity to cells in confluent adherent cultures (all systems other than the BT system) was assessed by measuring total protein levels using sulforhodamine B (SRB) staining in parallel cultures at the time of biomarker measurements, indicated as SRB endpoints. For proliferation assays for adherent cell types, individual cell types are cultured at sub-confluence and relative cell numbers quantified by SRB staining at time points optimized for each system (48 h: 3C and CASM3C systems; 72 h: BT and HDF3CGF systems; 96 h: SAg system). SRB was performed by staining cells with 0.1% SRB after fixation with 10% TCA and reading wells at 560 nm.Viability and proliferation of PBMC (T cells) was quantified by Alamar Blue reduction for the SAg and BT systems. For PBMC viability (referred to as PBMC Cytotoxicity within the assay endpoint names), cells were plated (75,000/well in a 96-well plate) and then chemical samples added for 1 h before addition of activators, SEB and TSST-1 (20 ng/mL final concentration each). Cells were incubated for 90 h. Then, Alamar Blue (20 uL/well) (Invitrogen, Cat DAL1100) was added for 6 h, and the plates were read with a fluorescence microplate reader at 546/580 nm (excitation/emission). For PBMC proliferation, cells were plated and activated as above but incubated for only 16 h prior to addition of Alamar Blue. Plates were read after 6 h.
Turning to `c1ccc2c(c1)c1cccc3ccc4cccc2c4c31`, the outcome was inactive.

One may read the AC50 as the concentration giving half of the maximal activity seen. In the case of `C[C@H]1C[C@@H]2[C@H]([C@@H](O)C[C@@]3(C)[C@H]2CC[C@]3(O)C(=O)CO)[C@@]2(C)C=CC(=O)C=C12`, the AC50 was 150 nM (active) and 626 nM (active).

`CC1CCC(C(C)CS)CC1S` (stereo not given): the AC50 was 9.03 µM (active).

In the case of `N#Cc1ccc(CC(=NNC(=O)Nc2ccc(OC(F)(F)F)cc2)c2cccc(C(F)(F)F)c2)cc1`, the outcome was inactive.

On to `CCn1c2ccccc2c2cc(N)ccc21`, for which the result was inactive.

As to `C=C[Si](OCC)(OCC)OCC`, the result was inactive.

Turning to `O=C1OC2(c3cc(Br)c(O)c(Br)c3Oc3c2cc(Br)c(O)c3Br)c2c(Cl)c(Cl)c(Cl)c(Cl)c21`, the half-maximal activity concentration (AC50) was 3.42 µM (active).

For `O=C1CCCCCCCCCCCCCCO1`, the outcome was inactive.

On to `NCCNCCN`, for which the outcome was inactive.

Consider `O=C(O)c1cn(C2CC2)c2cc(N3CCNCC3)c(F)cc2c1=O`, for which the result was inactive.

In the case of `CC(=O)/C=C/C1=C(C)CCCC1(C)C`, the result was inactive.

As to `OC[C@H]1O[C@H](O[C@]2(CCl)O[C@H](CCl)[C@@H](O)[C@@H]2O)[C@H](O)[C@@H](O)[C@H]1Cl`, the outcome was inactive.

For the compound `Nc1cc([N+](=O)[O-])ccc1Cl`, the outcome was inactive.

In the case of `Cc1ccc(O)c(C(C)(C)C)c1`, the AC50 is 33.4 µM (active).

Consider `CC(=O)[C@H]1CC[C@H]2[C@@H]3CC=C4C[C@@H](O)CC[C@]4(C)[C@H]3CC[C@]12C`, for which the outcome was inactive.

Take `Cc1ccc(Nc2ccc(O)c3c2C(=O)c2ccccc2C3=O)cc1`: the outcome was inactive.

Turning to `O=C(O)c1ccc([N+](=O)[O-])cc1`, the result was inactive.

Turning to `CC[Si](OC(C)=O)(OC(C)=O)OC(C)=O`, the outcome was inactive.

In the case of `CCCCC/C=C/C=C/C=O`, the AC50 is 20 µM (active).

`CC(=O)OCCC(C)CC(C)(C)C` (stereo not given): the outcome was inactive.

Consider `CCCCC(CC)COC(=O)/C=C\C(=O)OCC(CC)CCCC` (stereo not given), for which the result was inactive.

As for `CCC(=O)OCc1ccccc1`, the result was inactive.

Consider `O=P(c1ccccc1)(c1ccccc1)c1ccccc1`, for which the outcome was inactive.

As to `C=CCOC(=O)CCC1CCCCC1`, the result was inactive.

As to `CCCCCCCCCCCCCCCCCC(=O)OCC(CC)CCCC` (stereo not given), the result was inactive.

Take `O=[N+]([O-])c1cc(C(F)(F)F)ccc1Cl`: the outcome was inactive.

For `Nc1cc([N+](=O)[O-])ccc1O`, the outcome was inactive.

Consider `COC(=O)c1ccc(C)cc1`, for which the result was inactive.

As to `O=C(O)c1cn(-c2ccc(F)cc2)c2cc(N3CCNCC3)c(F)cc2c1=O`, the result was inactive.

Take `C#C[C@]1(O)CC[C@H]2[C@@H]3CCC4=Cc5oncc5C[C@]4(C)[C@H]3CC[C@@]21C`: the outcome was inactive.

Consider `CN(CCOc1ccc(CC2SC(=O)NC2=O)cc1)c1ccccn1` (stereo not given), for which the result was inactive.

`OC1OC[C@@H](O)[C@H](O)[C@H]1O` (stereo not given in full): the result was inactive.

For `CC(=O)O[C@]1(C(C)=O)CC[C@H]2[C@@H]3C[C@H](C)C4=CC(=O)CC[C@]4(C)[C@H]3CC[C@@]21C`, the outcome was inactive.

As for `Cc1cc(C2(c3cc(C)c(O)cc3C)OS(=O)(=O)c3ccccc32)c(C)cc1O`, the result was inactive.

For `C=C(C)C(=O)O[C@H]1C[C@@H]2CC[C@@]1(C)C2(C)C`, the AC50 is 34.8 µM (active).

In the case of `CCCCCCCCCC=O`, the outcome was inactive.

As for `BrC1CCC(Br)C(Br)CCC(Br)C(Br)CCC1Br` (stereo not given), the result was inactive.

With `CC(C)(COC(=O)c1ccccc1)COC(=O)c1ccccc1`, the result was inactive.

Take `CCc1c(C)cc(N)c(CC)c1N`: the outcome was inactive.

`CCCCCCCCC=O`: the outcome was inactive.
